# Assay results from PubChem BioAssay.
# Activity calls are given as the source filed them.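 How the source made its calls, unless noted: active means inhibition at or above 50% at 10 µM; inactive means inhibition below 50%.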
# Columns and labels:
# [1] = inhibitors of TNFa-induced NFkB p65 translocation, primary screen, imaging, HUVEC, MLSMR starter and 10KST1 sets (AID 438;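 active means inhibition above 20% together with a positive visual image hit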;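 further: compound added about 3h40 before a 20 min TNFalpha stimulation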;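 on inhibition: signal is the nuclear over cytoplasmic p65 intensity ratio per well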); settings: HUVEC TNFa-induced p65 nuclear translocation; cell count: measured here: nuclei count (cytotoxicity indicator), at 2.08 µM; inhibition: at 2 µM, stronger effect = higher value, 0% TNFa-plus-vehicle, 100% no-TNFa wells
# [2] = reduction of polyQ htt aggregates in cells – imaging, exon1htt(103Q)mCFP cells, high-content imaging, primary screen (AID 483;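 active means visual image review flags a hit and inhibition of aggregation exceeds 20%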;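 further: compound exposure lasted 3 days before fixation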;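 on nuclei count: percent of the per-plate median nuclei count of sample wells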); settings: exon1htt(103Q)mCFP cell line, aggregate imaging, at 2 µM; inhibition of aggregation: stronger effect = higher value; nuclei count: measured here: cell count, toxicity
# [3] = endothelial E-selectin expression blockers – imaging, HUVEC, immunofluorescence, MLSMR starter and 10KST1 sets, primary screen (AID 487;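 active means visually confirmed hit in the image check and inhibition above 20%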;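 on inhibition: signal is fraction of cell area covered by stained E-selectin grains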;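 on nuclei count: 100% = median nuclei count of all wells on the same plate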); settings: HUVEC TNFalpha-induced E-selectin immunofluorescence imaging, at 2 µM; inhibition: stronger effect = higher value; nuclei count: measured here: cell number, toxicity
# [4] = target: Voltage-gated potassium channel subunit beta-2 (Rattus norvegicus) (UniProt P62483); assay: inhibitors of rat Kvbeta2 reductase activity – biochemical, NADPH fluorescence, primary screen (AID 622;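 active means fluorescence slope higher than the sample average by over 3 SD, cut at about -0.22 in these data, passing the limit was not always enough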;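 further: slope of raw intensity against log time taken from 70 to 1610 s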); settings: recombinant KvBeta, 4-cyanobenzaldehyde reduction, at 10 µM, stronger effect = higher value
# [5] = target: Voltage-gated potassium channel subunit beta-2 (Rattus norvegicus) (UniProt P62483); assay: enhancers of rat Kvbeta2 NADPH turnover – biochemical, NADPH fluorescence, primary screen (AID 623;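 active means NADPH fluorescence slope more negative than the mean of all samples by about 3 SD, 99.7% confidence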;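 further: fluorescence intensity change per second fitted from 20 to 320 s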); settings: Recombinant KvBeta, NADPH fluorescence decrease slope, 10 min; at 10 µM; stronger effect = lower value
# [6] = target: Alpha-2C adrenergic receptor (Homo sapiens) (UniProt P18825); assay: compounds altering alpha2C-coupled GIRK flux – cell-based, HEK293 alpha2C/GIRK1/2, thallium flux, primary screen (AID 624;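 active means fluorescence slope after compound addition differing from the mean of all screened samples at 99.7% confidence, in either direction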;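 further: slope of fluorescence ratio to pre-addition baseline per second over 15 to 24 s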); settings: thallium flux BTC fluorescence, at 10 µM, actives lie on both sides
# [7] = blockers of RIG-like receptor reporter activation – cell-based, Sendai virus stimulus, luciferase, 10K MLSCN set, TLR/RLR signaling modifier project, primary screen (AID 602276); settings: HEK293 RL24 IRF3 luciferase reporter, at 10 µM, stronger effect = higher value;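 further: firefly luciferase from ISG56 promoter only with Renilla not read in this screen; 0% = Sendai virus plus DMSO and 100% = medium plus DMSO without virus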
# [8] = TLR3 IRF3 reporter activation blockers – cell-based, poly I:C stimulus, luciferase, 10K MLSCN set, primary screen (AID 602277;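 active means inhibition of the reporter signal at or above 50%; inactive means inhibition below 50%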); settings: HEK293-TLR3 RL24 IRF3 luciferase reporter, at 10 µM, stronger effect = higher value
# Alpha-2C adrenergic receptor (Homo sapiens), sequence (P18825 whole entry, looked up): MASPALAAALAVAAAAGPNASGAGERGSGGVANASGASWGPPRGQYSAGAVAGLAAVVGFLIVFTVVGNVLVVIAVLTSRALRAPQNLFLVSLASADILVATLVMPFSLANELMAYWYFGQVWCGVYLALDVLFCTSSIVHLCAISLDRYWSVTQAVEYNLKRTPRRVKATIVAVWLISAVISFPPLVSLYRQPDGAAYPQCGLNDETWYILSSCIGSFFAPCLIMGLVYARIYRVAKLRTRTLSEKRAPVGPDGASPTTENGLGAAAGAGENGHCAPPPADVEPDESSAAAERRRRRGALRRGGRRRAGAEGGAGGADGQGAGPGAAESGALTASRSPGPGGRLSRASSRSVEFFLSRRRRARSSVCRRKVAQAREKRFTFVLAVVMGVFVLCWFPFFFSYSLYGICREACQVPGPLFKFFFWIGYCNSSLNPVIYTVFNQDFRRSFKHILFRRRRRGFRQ
# Voltage-gated potassium channel subunit beta-2 (Rattus norvegicus), sequence (P62483 whole entry, looked up): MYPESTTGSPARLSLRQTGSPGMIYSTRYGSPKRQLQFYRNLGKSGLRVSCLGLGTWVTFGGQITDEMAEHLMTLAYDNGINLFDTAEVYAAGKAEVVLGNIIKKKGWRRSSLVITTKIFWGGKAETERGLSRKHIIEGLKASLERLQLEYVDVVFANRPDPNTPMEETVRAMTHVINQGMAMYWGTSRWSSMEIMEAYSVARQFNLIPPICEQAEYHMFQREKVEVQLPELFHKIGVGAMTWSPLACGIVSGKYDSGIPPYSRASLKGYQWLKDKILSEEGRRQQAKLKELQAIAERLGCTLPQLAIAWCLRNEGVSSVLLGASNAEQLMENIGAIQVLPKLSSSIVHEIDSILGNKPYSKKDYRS
compound,measurement,setting,value
CCOc1ccc(N(CC(=O)NC2CCCCC2)S(=O)(=O)c2c(C)noc2C)cc1,cell count,[1],710
same,inhibition,[1],-2.8% (inactive)
same,inhibition of aggregation,[2],33.7% (inactive)
same,nuclei count,[2],117%
same,inhibition,[3],-52.9% (inactive)
same,nuclei count,[3],112%
same,fluorescence slope,[4],-0.616 (inactive)
same,NADPH fluorescence slope,[5],-2.8e-05 (inactive)
same,slope,[6],0.00737 (inactive)
same,inhibition,[7],-0.99% (inactive)
same,inhibition,[8],17.1% (inactive)
O=C(CSc1nc(-c2ccccc2)cs1)NC(=O)NCc1ccco1,cell count,[1],355
same,inhibition,[1],-1.1% (inactive)
same,inhibition of aggregation,[2],1% (inactive)
same,nuclei count,[2],75.7%
same,inhibition,[3],-105% (inactive)
same,nuclei count,[3],125%
same,fluorescence slope,[4],-0.429 (inactive)
same,NADPH fluorescence slope,[5],3.1e-06 (inactive)
same,slope,[6],0.00572 (inactive)
same,inhibition,[7],18.5% (inactive)
same,inhibition,[8],3.13% (inactive)
N#Cc1nc(COc2ccccc2)oc1NCCCn1ccnc1,cell count,[1],371
same,inhibition,[1],5.2% (inactive)
same,inhibition of aggregation,[2],0.8% (inactive)
same,nuclei count,[2],95.5%
same,inhibition,[3],6.7% (inactive)
same,nuclei count,[3],90.9%
same,fluorescence slope,[4],-0.629 (inactive)
same,NADPH fluorescence slope,[5],-1.3e-05 (inactive)
same,slope,[6],0.00641 (inactive)
same,inhibition,[7],-11.6% (inactive)
same,inhibition,[8],-1.22% (inactive)
Cc1ccc(NC(=O)c2ccccc2O)cc1,cell count,[1],631
same,inhibition,[1],12.1% (inactive)
same,inhibition of aggregation,[2],8% (inactive)
same,nuclei count,[2],91.3%
same,inhibition,[3],-203% (inactive)
same,nuclei count,[3],119%
same,fluorescence slope,[4],-0.602 (inactive)
same,NADPH fluorescence slope,[5],-5.6e-05 (inactive)
same,slope,[6],0.00651 (inactive)
same,inhibition,[7],-61.1% (inactive)
same,inhibition,[8],-73.1% (inactive)
COc1cccc(-c2nc(CS(=O)(=O)CC(=O)NCc3ccc(Cl)cc3)c(C)o2)c1,cell count,[1],840
same,inhibition,[1],-2.3% (inactive)
same,inhibition of aggregation,[2],-4.4% (inactive)
same,nuclei count,[2],122%
same,inhibition,[3],-41.4% (inactive)
same,nuclei count,[3],118%
same,fluorescence slope,[4],-0.554 (inactive)
same,NADPH fluorescence slope,[5],1.6e-06 (inactive)
same,slope,[6],0.00669 (inactive)
same,inhibition,[7],-3.28% (inactive)
same,inhibition,[8],18% (inactive)
Cc1cc(C(F)(F)F)nc(SCC(=O)NC2=NC(=O)C(C)S2)n1 (configuration not stated),cell count,[1],370
same,inhibition,[1],6.1% (inactive)
same,inhibition of aggregation,[2],4.5% (inactive)
same,nuclei count,[2],109%
same,inhibition,[3],19.6% (inactive)
same,nuclei count,[3],99%
same,fluorescence slope,[4],-0.457 (inactive)
same,NADPH fluorescence slope,[5],-1.9e-05 (inactive)
same,slope,[6],0.00515 (inactive)
same,inhibition,[7],-20.9% (inactive)
same,inhibition,[8],-16.9% (inactive)
CCC(C)(C(=O)NC1CCCC1)N(Cc1cccs1)C(C)=O (configuration not stated),cell count,[1],472
same,inhibition,[1],6.2% (inactive)
same,inhibition of aggregation,[2],-9.4% (inactive)
same,nuclei count,[2],115%
same,inhibition,[3],-15% (inactive)
same,nuclei count,[3],93.8%
same,fluorescence slope,[4],-0.491 (inactive)
same,NADPH fluorescence slope,[5],-1.6e-05 (inactive)
same,slope,[6],0.00646 (inactive)
same,inhibition,[7],14.8% (inactive)
same,inhibition,[8],24.4% (inactive)
